Compounds with a hit are over-represented: about 4.7% of the library has one in this group of screens.
tim23-1 inh: growth inhibitors of tim23-1 mutant yeast. S. cerevisiae tim23-1 growth, BacTiter-Glo luminescence, 24 h. inhibition, % at 20 µM. 1.3% of 330,000 active;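 active = growth inhibition of the mutant yeast at or above 50%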;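 also: temperature-sensitive mutant grown at 25 °C; plate controls were DMSO-treated mutant yeast for no effect and medium wells lacking yeast for full effect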
TIM10 inh: inhibits growth of TIM10 yeast strain | S. cerevisiae TIM10 strain growth, BacTiter-Glo luminescence, 24 h | inhibition, % at 10 µM | 1.4% of 330,000 active | AID 463195;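 active = inhibition of 40% or more at the single tested concentration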;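 also: wild-type TIM10 isogenic control strain grown at permissive 25 °C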
tim10-1 inh: growth inhibitors of tim10-1 mutant yeast. AID 463190. S. cerevisiae tim10-1 ts strain growth, BacTiter-Glo, 24 h. 2.2% of 330,000 active. inhibition, % at 20 µM;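 active = inhibition of at least 40%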;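 also: mutant grown at 25 °C; 0% = DMSO wells with yeast and 100% = wells holding no yeast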
PfHsp90 yeast 2: reduces growth (ATP signal) of yeast expressing P. falciparum Hsp90; 0.32% of 310,000 active; inhibition, % at 9.4 µM; AID 504621; S. cerevisiae expressing PfHsp90, BacTiter-Glo ATP, 48 h; yeast lacking PDR1 and PDR3 efflux regulators;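 active = every replicate shows inhibition above about 80%, whatever the replicate mean, limit read from the data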;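 also: 0% = DMSO neutral controls and 100% = 20 µM radicicol positive controls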
ATG4B inh: ATG4B (human) cysteine protease inhibition; Q9Y4P1; ATG4B cleavage of LC3-PLA2, NBD-HPC fluorescence, 1 h; inhibition, % at 8.33 µM; 0.51% of 340,000 active; AID 504462; in the data active = inhibition above about 40%
Target sequence (Q9Y4P1 whole entry, looked up): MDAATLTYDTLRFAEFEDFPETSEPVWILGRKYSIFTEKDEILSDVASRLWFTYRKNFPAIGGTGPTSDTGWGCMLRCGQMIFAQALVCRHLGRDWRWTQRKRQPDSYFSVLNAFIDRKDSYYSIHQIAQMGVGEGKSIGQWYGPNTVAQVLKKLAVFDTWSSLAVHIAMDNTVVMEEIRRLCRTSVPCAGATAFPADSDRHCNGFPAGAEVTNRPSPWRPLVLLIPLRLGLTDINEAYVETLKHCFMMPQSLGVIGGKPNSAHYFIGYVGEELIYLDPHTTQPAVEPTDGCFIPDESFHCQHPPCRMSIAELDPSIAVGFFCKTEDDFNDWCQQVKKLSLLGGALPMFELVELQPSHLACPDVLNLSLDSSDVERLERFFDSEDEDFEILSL
SKKanGAS inh: SKKanGAS growth inhibition | 1.3% of 300,000 active | S. pyogenes SKKanGAS, kanamycin growth, BacTiter-Glo, 6 h | inhibition, % at 7.5 µM;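 active = mean replicate score, as percent of positive control median, at least 50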;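 also: strain carries kanamycin resistance gene driven by streptokinase promoter and grows in 40 µg/ml kanamycin; loss of luminescence reflects streptokinase promoter inhibition or plain growth inhibition; 0% = median of DMSO wells and 100% = positive control at its reference dose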
* marks the source's active call; other numbers are inactive results; nt = not tested or not shown.

SMILES | tim23-1 inh | TIM10 inh | tim10-1 inh | PfHsp90 yeast 2 | ATG4B inh | SKKanGAS inh
CN1CCCC1CCNC1C2CC3CC(C2)CC1C3 (stereo not given) | 16 | -106 | -85 | -1 | -5 | 3
CCC(C)Nc1nc(N)c([N+](=O)[O-])c(NC2CCCCC2)n1 (stereo not given) | 2 | -3 | 31 | -43 | -1 | 9
COc1ccc2ccccc2c1/C=N\NC(=O)c1cccnc1 | 6 | -1 | -2 | nt | -5 | -2
Cc1ccc(OCc2nnc(NC(=O)OCC(C)C)s2)c(C)c1 | -5 | -2 | 4 | nt | nt | 4
CCC(=O)Nc1ccc(NC(=O)c2cc3ccccc3o2)cc1 | 30 | 6 | 1 | -13 | 7 | nt
COc1ccc(NC(=O)c2cccc(-c3ccc(O)cc3)c2)cn1 | -38 | -12 | -95 | -8 | -8 | 53*
O=c1cc(CSc2ccc(Cl)cc2)nc(-c2ccccn2)[nH]1 | 25 | -33 | 27 | 105* | -5 | 97*
COC(=O)c1ccc(CSc2nc3scc(-c4cccs4)c3c(=O)[nH]2)o1 | 11 | 14 | 7 | nt | 54* | 29
C/C(=N\Nc1cc(C)nc(-c2ccccc2O)n1)c1ccccc1O | 33 | 40 | 26 | 20 | 7 | 74*
COc1ccc(N2CCN(C(=O)c3ccc(NS(=O)(=O)c4cccs4)cc3)CC2)cc1 | 12 | 3 | 13 | -10 | -12 | 3
COC(=O)c1ccc(S(=O)(=O)N2CCCN(Cc3ccccc3)CC2)n1C | 13 | 8 | 0 | -17 | -2 | 9
O=c1cc(-c2ccccc2Cl)oc2ccc([N+](=O)[O-])c(O)c12 | 12 | 11 | 10 | 24 | 7 | 87*
O=C(CNC(=O)c1ccc(N2C(=O)c3ccccc3C2=O)cc1)OCC(=O)c1cccc2ccccc12 | -8 | -9 | 8 | -9 | -10 | 11
CCOC(=O)c1cc2c(ccn2C)n1CC(=O)N1CCN(c2cccc(C(F)(F)F)c2)CC1 | 7 | 5 | 12 | nt | -10 | 6
Cn1c(-c2ccc(Cl)nc2)nc2ccccc21 | -6 | -10 | -1 | 8 | -5 | -4
CCCn1c(NC(=O)c2ccccc2)nc2ccccc21 | 19 | 4 | 24 | 7 | 20 | 69*
Cc1ccccc1CC1(CO)CCCN(C(=O)c2ccccc2Cl)C1 (stereo not given) | 15 | 24 | 32 | -1 | -9 | -6
COc1ccc(OC)c(-c2cc(C(F)(F)F)c3c(n2)sc2c(O)cc(=O)[nH]c23)c1 | 17 | 0 | 16 | -31 | -2 | 81*
NS(=O)(=O)c1ccc(N/N=C2/CCCCC2C2CCCCC2)c([N+](=O)[O-])c1 (stereo not given) | 39 | 25 | 20 | -53 | 12 | 77*
COc1ccc(C(=O)NCC(=O)OCCCOC(=O)CNC(=O)c2ccc(OC)c(OC)c2)cc1OC | -5 | 6 | 12 | 8 | 7 | 50*
C=C(C)COc1ccc(-c2n[nH]c(C)c2-c2ccc(Br)cc2)c(O)c1 | 48 | 29 | -41 | -12 | 4 | 99*
O=C(NC(=S)Nc1ccccc1N1CCCC1)c1ccc(-c2cccc([N+](=O)[O-])c2)o1 | 19 | 21 | 37 | -4 | -5 | 22
COc1ccc(Cn2c(C3CCCCC3)nc3c(c(=O)c4ccccc4n3C)c2=O)cc1 | 10 | 4 | -7 | nt | -8 | 70*
COc1ccc(Br)cc1/C=C/c1ccc2cccc(O)c2n1 | 21 | 2 | 16 | 4 | -6 | 100*
CC1(C)N=C(SCC(=O)Nc2ccc(Cl)cc2)C(c2ccc(Cl)cc2)=N1 | 28 | 34 | 30 | 110* | -17 | 0
Cc1oc(-c2cccs2)nc1CS(=O)CC(=O)NCCc1ccccc1 (stereo not given) | 15 | 5 | 18 | -1 | -7 | 1
Cc1ccc(C)c(NC(=O)CSc2nc3nc(-c4cccs4)cc(C(F)(F)F)c3c(=O)[nH]2)c1 | -5 | 10 | 6 | -5 | 35 | 57*
O=C(/C=C\c1ccco1)Nc1nc(-c2ccc3ccccc3c2)cs1 | 14 | 8 | -10 | -9 | 27 | 63*
CCCS/C(N)=N/N=C/c1ccccc1O | 16 | 15 | 19 | 13 | -6 | -4
COc1ccccc1NS(=O)(=O)c1cc(NC(=O)c2ccc3c(c2)OCCO3)ccc1C | 43 | 24 | 30 | -11 | -11 | 34

Screening results (PubChem)
